Experimental findings from PubChem BioAssay (NCI) are described below.

The test can be described thus: NCI Yeast Anticancer Drug Screen. Data for the CLN2oe strain (AID 163).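 Also: 0% = growth of vehicle-only control cultures.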 Particulars: S. cerevisiae CLN2oe strain, stronger effect = higher value. As to the method: Growth inhibition of yeast strains with defined genetic alterations is measured as a screen for potential anti-cancer activity. Selected strains with alterations in DNA damage repair or cell cycle control were exposed to compounds and growth inhibition was measured relative to vehicle treated controls. The strain used in this assay is CLN2oe

This is part of a sample that, as a whole, favours compounds with a hit. Of some 79,000 tested, about 15% had one in any assay. Unmarked numbers belong to inactive results. The source made the active and inactive calls. Rule as the data show it: active = growth inhibition above about 70%; inactive = the rest. Residues, ends and D or L forms follow the SMILES beside them. *: point of attachment. CH2Cl = ClC*

In the case of `CCOC(=O)c1csc(Br)n1`, the growth inhibition is -2% (at 1.2 µM); -5% (at 3.7 µM); 0% (at 11.0 µM); 0% (at 33.0 µM); -4% (at 100.0 µM).

For `CC(C)(O)c1ccccc1C(c1ccccc1)c1ccccc1`, the growth inhibition was 1% (at 1.2 µM); -1% (at 3.7 µM); 3% (at 11.0 µM); 9% (at 33.0 µM); 17% (at 100.0 µM).

On to `CC(=O)NC(CC(C)C)C(=O)NC(Cc1ccccc1)C(=O)CCl` (stereo not drawn) (Ac-Leu-Phe-CH2Cl; configuration not given here), for which the growth inhibition runs as follows: (at 1.2 µM) -8%; (at 3.7 µM) -7%; (at 11.0 µM) -8%; (at 33.0 µM) -2%; (at 100.0 µM) 51%.

As to `Clc1cc(Cc2ccc(N=C/C=C/c3ccccc3)c(Cl)c2)ccc1N=C/C=C\c1ccccc1`, the growth inhibition (at 1.2 µM) is -3%; the growth inhibition (at 3.7 µM) is -18%; the growth inhibition (at 11.0 µM) is -20%; the growth inhibition (at 33.0 µM) was -31%; the growth inhibition (at 100.0 µM) is 3%.

Regarding `O=C1NC(c2c(Cl)cccc2Cl)Nc2ccccc21` (stereo not given), the growth inhibition was 14% (at 1.2 µM); 2% (at 3.7 µM); -7% (at 11.0 µM); 54% (at 33.0 µM); 93% (active) (at 100.0 µM).

For the molecule `Cc1cccc(/C=N\NC(=S)N2CCCCC2)n1`, the growth inhibition reads like this: (at 1.2 µM) 8%; (at 3.7 µM) 85% (active); (at 11.0 µM) 98% (active); (at 33.0 µM) 98% (active); (at 100.0 µM) 91% (active).

Turning to `Cc1ccc(I)cc1N=C=S`, the growth inhibition reads like this: (at 1.2 µM) -2%; (at 3.7 µM) 6%; (at 11.0 µM) 10%; (at 33.0 µM) 68%; (at 100.0 µM) 98% (active).

Consider `COC(=O)c1n[nH]c(C)c1N=NN(C)CCC#N`, for which the growth inhibition reads like this: (at 1.2 µM) -2%; (at 3.7 µM) -3%; (at 11.0 µM) 95% (active); (at 33.0 µM) 99% (active); (at 100.0 µM) 99% (active).
